Screens: PubChem BioAssay, several laboratories
DYRK1A inh: rat Dyrk1A kinase inhibitors, primary screen, biochemical, single point, plate reader. Dual specificity tyrosine-phosphorylation-regulated kinase 1A (Rattus norvegicus), Q63470. ADP-Glo luminescence, NFATc1 peptide. inhibition, % at 12.5 µM. 0.43% of 310,000 active; in the data active means inhibition above about 50%;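 further: plate controls were vehicle with enzyme for no effect and no enzyme for full effect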
dFosB activator: activators of delta FosB homodimer, primary screen, biochemical, fluorescence polarization, TAMRA-CDK5 oligo, single point. Protein FosB (Mus musculus), P13346. purified delta FosB; percent of positive-control signal above neutral wells. activation, % at 25 µM. 0.99% of 340,000 active. AID 493131, 2011;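 active means mean activation above about 17%, with every replicate also reaching it, limit read from the data, passing the limit was not always enough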
Target sequence (P13346 whole entry, looked up): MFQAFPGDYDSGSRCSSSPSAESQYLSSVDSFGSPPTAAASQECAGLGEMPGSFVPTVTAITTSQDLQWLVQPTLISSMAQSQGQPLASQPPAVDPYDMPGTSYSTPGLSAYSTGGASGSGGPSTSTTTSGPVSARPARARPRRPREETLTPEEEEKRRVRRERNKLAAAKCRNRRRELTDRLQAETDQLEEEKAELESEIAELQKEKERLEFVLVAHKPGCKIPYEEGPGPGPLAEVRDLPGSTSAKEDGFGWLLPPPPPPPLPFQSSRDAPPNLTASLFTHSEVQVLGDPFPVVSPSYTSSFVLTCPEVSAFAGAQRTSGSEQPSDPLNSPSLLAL
esBAF inh: Bmi1 luciferase reporter increase in mESCs, primary screen, esBAF inhibitor project, mouse ES cells, Bmi1 luciferase knock-in, single point; 24 h; 100% = twice the neutral-well signal; reporter increase, % at 12.5 µM; 2% of 350,000 active; in the data active means activation above about 40%;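 further: 0% = median of the plate's neutral control wells and 100% = double that signal; a rise in the Bmi1 reporter signal indicates esBAF inhibition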
CDK5 p35 inh: inhibitors of human CDK5/p35 kinase, primary screen, biochemical, single concentration; Recombinant CDK5/p35, ADP-Glo luminescence, 60 min; inhibition, % at 10 µM; 0.01% of 330,000 active; AID 488839, 2010;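 active means highest replicate inhibition of at least 50% and at least 75% of replicates reaching 50%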;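 further: plate controls were DMSO neutral control for no effect and GW8510 at 10 µM for full effect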
Rtt109 HAT inh: inhibitors of C. albicans Rtt109/Vps75 HAT, primary screen, biochemical, ThioGlo CoA-SH fluorescence, plate reader; inhibition, % at 34.9 µM; 0.16% of 330,000 active; purified Rtt109/Vps75, 4 h; AID 540336, 2011;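 active means inhibition of at least 50% in every replicate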
SMARCA2 activ: SMARCA2 (BRM) function activators, primary screen, cell-based, luminescence, high throughput; MG213 cells, MMTV-luciferase reporter, dexamethasone, overnight; activation, % at 9.1 µM; 1% of 370,000 active; AID 652017, 2013; in the data active means activation above about 7.8%;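 further: 0% = vehicle wells and 100% = reference activator wells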
SMARCA2 act conf: SMARCA2 (BRM) function activators, confirmation, cell-based, luminescence, triplicate; shares compounds with SMARCA2 activ; MG213 cells, MMTV-luciferase with dexamethasone, overnight; MG213 cells expressing E1A, Rb sequestered; DMSO wells 0%, reference activator 100%; activation, % at 9.1 µM; 30% of 3,500 active; AID 652260, 2013;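 active means activation above its plate's cutoff, the mean activation of tested wells plus 3 SD, cut at about 7.9% in these data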
VP16 Luc act: GAL4-VP16 luciferase reporter activation, counter-screen for SMARCA2 (BRM) activator project, cell-based, pG5luc, luminescence, high throughput | shares compounds with SMARCA2 activ | HEK293 GAL4-VP16 pG5luc reporter; scaled: DMSO wells 0%, SAHA wells 100% | activation, % at 9.1 µM | 41% of 3,500 active | AID 686939, 2013;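 active means activation above the solvent-only control well mean plus 3 SD, averaged across control plates, cut at about 5.2% in these data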
Numbers without * were called inactive; nt = not tested or not shown. Shown are actives, neighbours in structure and some others; about 3.2% of the full set was active somewhere.

SMILES	DYRK1A inh	dFosB activator	esBAF inh	CDK5 p35 inh	Rtt109 HAT inh	SMARCA2 activ	SMARCA2 act conf	VP16 Luc act
COC(=O)CNC(=O)COC(=O)c1ccc(OC)c([N+](=O)[O-])c1	-3	4	nt	-3	-3	9.1*	-1	-1
O=C(CSc1nnc(NC2CC2)s1)c1ccc[nH]1	2	1	nt	-3	0	12*	10*	7.3*
O=C1CSc2ccc(C(=O)NCCC3=CCCCC3)cc2N1	12	-2	50*	-2	-9	9.8*	1	6.8*
O=C(CC(F)(F)F)N1C[C@H]2[C@@H](c3ccccc31)[C@H](CO)N2Cc1cccnc1	nt	nt	0	nt	nt	nt	nt	nt
COc1ccccc1C(=O)Nc1ccc(NC(=O)C2CCCCC2)nc1	4	-16	12	2	-2	-1	nt	nt
C[C@H]1CN([C@@H](C)CO)C(=O)Cc2cc(NC(=O)NC3CCCCC3)ccc2O[C@@H]1CN(C)S(C)(=O)=O	nt	nt	6	nt	nt	nt	nt	nt
O=C1CC(C(=O)Nc2ccc(Br)cc2)S/C(=N\N=C\c2ccco2)N1 (configuration not stated)	-4	15	nt	1	6	1	nt	nt
CC=Cc1ccc2n(c1=O)C[C@@H]1[C@@H](CO)[C@H](C(=O)NCc3ccccc3F)N(CC)[C@H]21 (mixture of isomers)	nt	nt	1	nt	nt	nt	nt	nt
CC(=O)c1c(O)cc(C(C)C)n(-c2ccccc2)c1=O	0	3	nt	0	2	20*	3	0
O=c1[nH]c(CSc2nc3ccccc3s2)nc2ccccc12	-6	-7	47*	0	4	8.4*	3	4
COCCCn1c(=O)/c(=C\c2ccccc2OC(F)F)s/c1=C(/C#N)C(=O)NC(C)C	1	-3	nt	-2	-19	14*	5	2
COc1ccccc1NC(=O)N(C)C[C@@H]1Oc2ncc(C#CCC(C)C)cc2C(=O)N([C@@H](C)CO)C[C@H]1C	nt	nt	-3	nt	nt	nt	nt	nt
O=[N+]([O-])c1ccccc1N/N=C\c1ccccc1F	nt	-3	63*	-1	-3	9.1*	8.9*	14*
CCCNC(=O)N1C[C@H](C)[C@H](OC)CN(C)C(=O)c2ccc(NS(C)(=O)=O)cc2OC[C@@H]1C	nt	nt	-4	nt	nt	nt	nt	nt
O=C(C[C@H]1CC[C@H](NC(=O)Nc2cccc(F)c2)[C@@H](CO)O1)NCC1CCCCC1	nt	nt	0	nt	nt	nt	nt	nt
Cn1nc(/C=C/c2ccccc2)ccc1=O	5	-8	25	1	-3	8.9*	3	5
CN1CCc2c(sc3c2C(=O)NC(c2cccs2)N3)C1 (configuration not stated)	nt	-15	34	3	-4	11*	4	2
CC(C)(C)C(=O)Nc1nnc(SCC(=O)Nc2ccc3c(c2)OCO3)s1	-1	7	nt	2	0	13*	-5	2
O=[N+]([O-])c1ccc(C2CC(c3ccccc3)=Nc3ccccc3S2)cc1 (configuration not stated)	-1	-6	7	0	-11	-1	nt	nt
COc1cc(CNc2cccc(F)c2)cc(Br)c1O	-2	-11	-7	1	-5	9.2*	5	2
Cc1ccc(NC(=S)NCc2ccc3c(c2)OCO3)cc1C	3	-4	nt	1	-7	0	nt	nt
